Values joined by “and” are separate entries in the source; they are usually repeats but may differ in a detail not shown here. Equal entries are not always repeated. Screen size: about 73,000 compounds; about 1,800 (2.5%) were called active. Another 13% or so got no clear call; they are omitted. The sample as a whole holds a higher share of actives than the screen did. Unmarked numbers belong to inactive results. Calls follow the shape of the dose curve; as a rule, active = well fitted activation curve with a large enough effect; inconclusive = small, poorly fitted or top-dose-only effect; inactive = no such curve, though single readings can be large or run the other way.
Potency is read from the fitted curve at half-maximal effect.

The experiment in a line: qHTS Assay for Agonists of the Thyroid Stimulating Hormone Receptor: Activators of Intracellular cAMP Concentrations in Parental HEK 293. Also: nearly all actives have a fitted effect of over 55% in size. As to activation: % of control where 0% means no effect. Particulars: parental HEK293 CNG cAMP sensor, membrane potential fluorescence; series mostly up to 57.1 µM; activation: at the top concentration. The essentials:
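Parental HEK 293 cells stably expressing a modified CNG channel (no TSHR) report cAMP rise as membrane depolarization. Membrane potential dye with 100 uM RO 20-1724 was loaded for 60 min at room temperature, then compound added for 30 min; fluorescence read at 590 nm.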
(qHTS replaces the single test concentration by a dilution series.)
In the case of `O=C(NC(Cc1ccccc1)C(=O)N1CCCC1C(=O)O)c1ccccc1` (stereo not drawn), the “activation” value is -0.0027% (inactive).
The same measure, in the same setting: the same measure for `O=C(O)CC(C(=O)O)C(CC(=O)O)C(=O)O` (stereo not drawn): -7.18% (inactive).
The same measure, in the same setting: the same measure for `NCCCNCCCCN(CCCN)/[N+]([O-])=N/O`: 3.09% (inactive).
On the same count and under the same terms, the result for `CCOC(=O)c1sc(NC(=S)n2cc(C)cn2)c(C(=O)OCC)c1C` reads 4.01% (inactive); that for `CO/N=C\[C@@H](C)[C@H](OCc1ccccc1)C(C)C`, -0.643% [at 11.4 µM].
For the compound `COc1ccccc1N(C(=O)Cn1nnc2ccccc21)C(C(=O)NCc1ccco1)c1ccc(C)o1` (stereo not drawn), the Potency is 3.98 µM (active).
In the case of `COc1ccc(C(=O)CSc2nnc(COc3ccccc3)n2Cc2ccco2)cc1`, the Potency was 15.8 µM (active).
As for `O=C(c1cc(C(F)(F)F)cc(C(F)(F)F)c1)N1CCC2(CCCN(c3ccccn3)C2)CC1`, the Potency is 25.1 µM (active).
`CC(=O)N1CCC2(CCCN(Cc3ccc(C#N)cc3)C2)CC1`: the “activation” value is 5.48% (inactive).
Consider `CCC(C(=O)NC1CCCC1)N(C(=O)c1snc(C(N)=O)c1N)c1ccc2c(c1)OCCO2` (stereo not drawn), for which the Potency was 25.1 µM (active).
In the case of `CCOC(=O)c1nnn(-c2nc(OC)nc(N(C)C)n2)c1-c1ccccc1`, the “activation” value was 19.1% (inactive).
On the same count and under the same terms, the same measure for `O=C(c1csnn1)N1CCC[C@@]2(CCN(c3cccc(-c4ccccc4)c3)C2)C1`: 3.98% (inactive); for `CCc1nc(Nc2ccc3nccnc3c2)c2oc3ccccc3c2n1`: 3.36% (inactive); for `CC(Cc1cccs1)NC(=O)NC1CCCCC1` (stereo not drawn): 6.28% (inactive).
Take `COC(=O)[C@@H]1CC[C@H](C)[C@@H](c2ccc(C)cc2)N1C(=O)c1ccc(/C=N\O[C@@H](C)c2cn([C@H](CO)Cc3ccccc3)nn2)cc1`: the activation was 9.66% [at 11.4 µM] and 5.24% [at 11.4 µM].
The same measure, in the same setting: the same measure for `O=c1[nH][nH]c(=O)c2cc(N3CCCC3)ccc12`: 5.03% (inactive).
For `O=C(NCc1ccco1)c1cc(-c2cccnc2)nc2ccc(Cl)cc12`, the Potency is 31.6 µM (active).
Consider `O=C(COc1ccc2c3c(c(=O)oc2c1)CCC3)NC1CCCCC1`, for which the “activation” value is 25.1% (inactive).
Still for that read-out and setting: the result for `O=C(O)c1ccc(Cl)c(S(=O)(=O)Nc2ccccc2Cl)c1` reads 5.29% (inactive).
The same measure, in the same setting: the same measure for `Cc1ccc(C(c2nnnn2C(C)(C)C)N2CCc3ccccc3C2)cc1` (stereo not drawn): 10.3% (inactive); for `O=C(Cn1nc(C(F)(F)F)c2c1CCC2)NCc1ccc(F)cc1`: 14.7% (inactive).
Consider `CCCCn1c(CCCNC(=O)CC)nc2ccccc21`, for which the “activation” value is 14.9% (inactive).
Still for that read-out and setting: the result for `CC(C)[C@@H](OCc1ccccc1)[C@H](C)/C=N\OC[C@@H](C)[C@H](OCc1ccccc1)C(C)C` reads 2.03% [at 11.4 µM].
Regarding `CCC/C=C(\CCC)C(NC(=O)Cc1ccccc1)c1ccc(C(=O)OC)cc1` (stereo not drawn), the Potency is 15.8 µM (active).
As for `N#Cc1ccc(C(c2nnnn2CCc2ccccc2)N2CCCCCC2)cc1` (stereo not drawn), the Potency is 15.8 µM (active).
Regarding `CCCC(=O)Nc1ccccc1N1CCN(C(=O)c2ccccc2)CC1`, the Potency was 15.8 µM (active).
In the case of `Cn1c(=O)c2c(nc(CN3CCOCC3)n2Cc2ccccc2)n(C)c1=O`, the “activation” value is -0.85% (inactive).
Still for that read-out and setting: the same measure for `Cc1noc(C)c1S(=O)(=O)N(CC(=O)Nc1ccc2c(c1)OCCO2)c1ccc(C(C)C)cc1`: 20.2% (inactive).
Still for that read-out and setting: the result for `Cc1ccc(S(=O)(=O)Cn2nnnc2CN2CCN(Cc3ccc4c(c3)OCO4)CC2)cc1` reads 20% (inactive).
Still for that read-out and setting: the result for `Cc1ccccc1C(=O)O` reads 5.98% (inactive); that for `O=C(c1cccc(F)c1)N1CCC2(CCCN(Cc3ccncc3)C2)CC1`, 24.7% (inactive).
With `Cc1ccc(C(C(=O)NC2CCCCC2)N(C(=O)c2csnn2)C2CC2)o1` (stereo not drawn), the “activation” value is 17.2% (inactive).
The same measure, in the same setting: the same measure for `CC(=O)NC(C)c1nc2ccccc2n1Cc1ccccc1F` (stereo not drawn): 11.7% (inactive); for `CN1CCc2nc(-c3ccccc3)c(-c3ccccc3)cc2C1`: 0.173% [at 11.4 µM]; for `O=C(c1ccc([N+](=O)[O-])cc1)[C@@H](Br)[C@@H](Br)c1ccnc2ccccc12`: 8.13% [at 11.4 µM].
Still for that read-out and setting: the same measure for `O=C(Nc1nnc(CCc2ccccc2)s1)C1CCCO1` (stereo not drawn): -1.9% (inactive); for `COc1ccc(COC(=O)N/N=C2/C[C@@H](O)[C@@H](O)[C@@H]3[C@@H]4C(=O)N([C@@H](C)c5ccccc5)C(=O)[C@H]4CC[C@@H]23)cc1`: -0.62% [at 11.4 µM].
Still for that read-out and setting: the same measure for `CC(C)CN1CCc2nc(-c3ccccc3)c3c(c2C1)COC(C)C3` (stereo not drawn): -2.08% [at 11.4 µM]; for `COc1cccc(C(=O)Nc2c3c(nn2-c2cccc(C)c2C)CS(=O)(=O)C3)c1OC`: 17.4% (inactive).
Turning to `CC1CCCCN1CCCNC(=O)c1ccc(-n2c(=O)c(=O)[nH]c3ccccc32)cc1` (stereo not drawn), the “activation” value was -4.46% (inactive).
The same measure, in the same setting: the result for `COc1ccc(C(=O)N2CCC3(CCCN(C(c4ccccc4)c4ccccc4)C3)CC2)cc1` reads 20.6% (inactive); that for `Cc1ccc(OCC(=O)Nc2ccc(-c3nnc(-c4ccco4)o3)cc2)cc1`, 21.5% (inactive); that for `Cc1ccc(C(=O)N2CCN(C3CCCCC3)CC2)s1`, -11.9% (inactive).
The same measure, in the same setting: the result for `CC(C)[C@H](NC(=O)Nc1ccc(S(N)(=O)=O)cc1)C(=O)O` reads 3.41% (inactive).
Turning to `CC(C)(C)NC(=O)c1cc(NC(=O)c2ccco2)cc(NC(=O)c2ccco2)c1`, the “activation” value was 2.66% (inactive).
Turning to `COc1ccccc1-c1nc(NCc2cccs2)c2ccccc2n1`, the Potency is 25.1 µM (active).
Take `CCOc1ccc(Nc2oc(Cc3ccccc3)nc2C#N)cc1`: the “activation” value is 6.65% (inactive).
On the same count and under the same terms, the same measure for `COC(=O)Cn1cc(C(=O)c2cccs2)c2ccccc21`: 18.6% (inactive).
`COC(=O)[C@@]1(Cc2ccc(F)cc2)[C@H]2c3cc(C(=O)N4CCCC4)n(Cc4ccc(OC(F)(F)F)cc4)c3C[C@H]2CN1C(=O)c1ccccc1`: the Potency was 1.58 µM (active).
For `NC(=O)CSC1=Nc2ccccc2C2=NC(CCC(=O)NCc3ccc(F)cc3)C(=O)N12` (stereo not drawn), the “activation” value is 1.88% (inactive).
On the same count and under the same terms, the same measure for `COCc1nnc(NC(=O)CS(=O)(=O)Cc2ccccc2)s1`: 0.984% (inactive).
Still for that read-out and setting: the same measure for `CS(=O)(=O)N1CCN(C(=O)c2cc3ccccc3oc2=O)CC1`: -3.19% (inactive); for `CCOc1ccccc1C(=O)NCc1ccco1`: 22.2% (inactive).
In the case of `COc1ccc2[nH]c(=O)c(CN(CC3CCCO3)C(=O)Nc3ccccc3)cc2c1` (stereo not drawn), the “activation” value is 7.93% (inactive).
Still for that read-out and setting: the same measure for `O=C(O)CSCc1nc2ccccc2s1`: 19.3% (inactive); for `COc1ccc(OC)c(C(=O)c2ccc(C(=O)O)cc2)c1`: 2.61% (inactive).
Still for that read-out and setting: the result for `Cc1ccccc1NC(=O)c1cc(S(=O)(=O)N2CCOCC2)cs1` reads -8.26% (inactive).
As to `COc1ccccc1-c1cc(NCc2cccs2)ncn1`, the Potency is 31.6 µM (active).
